# Data taken from PubChem BioAssay AID1030 (National Center for Advancing Translational Sciences (NCATS), 2008).
# In all, about 220,000 compounds went through this assay and about 16,000 (7.3%) were called active. A call without a number means that no potency is given here. Not shown: some 25% with an inconclusive outcome. Calls come from the whole dose curve; as a rule, active = well fitted inhibition curve with a large enough effect (not every such curve was filed as active); inconclusive = small, poorly fitted or top-dose-only effect, or another doubt; inactive = no such curve, though single readings can be large or run the other way. Many of the other results were omitted from the sample, so actives are more common in it than they were.
# Target: Aldehyde dehydrogenase 1A1 (Homo sapiens) (UniProt P00352)
# Assay: qHTS Assay for Inhibitors of Aldehyde Dehydrogenase 1 (ALDH1A1)
# Details: Purified ALDH1A1, NADH fluorescence, propionaldehyde substrate; series mostly up to 75.3 µM
# Potency is the fitted concentration of half-maximal effect.
# Sequence of Aldehyde dehydrogenase 1A1 (Homo sapiens) (P00352 whole entry, looked up): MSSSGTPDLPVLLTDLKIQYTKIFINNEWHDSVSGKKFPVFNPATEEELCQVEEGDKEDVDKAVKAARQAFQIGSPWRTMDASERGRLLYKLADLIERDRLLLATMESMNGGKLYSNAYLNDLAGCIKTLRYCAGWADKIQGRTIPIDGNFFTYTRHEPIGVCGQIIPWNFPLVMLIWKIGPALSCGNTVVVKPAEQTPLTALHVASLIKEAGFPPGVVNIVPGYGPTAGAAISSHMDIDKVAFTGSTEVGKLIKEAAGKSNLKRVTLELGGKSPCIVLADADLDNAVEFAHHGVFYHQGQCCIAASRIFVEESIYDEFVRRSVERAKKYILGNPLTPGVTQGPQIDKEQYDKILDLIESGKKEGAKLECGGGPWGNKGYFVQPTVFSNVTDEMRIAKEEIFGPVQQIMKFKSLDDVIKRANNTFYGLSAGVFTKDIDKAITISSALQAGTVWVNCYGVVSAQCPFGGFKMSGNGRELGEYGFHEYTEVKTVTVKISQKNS
row,Structure (SMILES),Potency
1,COCCn1c(C)cc(C2=NNC(=Nc3ccc(F)cc3)SC2)c1C,10 µM (active)
2,COCCCNC(=S)NNC(=O)C(O)(c1ccccc1)c1ccccc1,inactive
3,CCN(CC(=O)NCc1cccs1)S(=O)(=O)c1ccc(NC(C)=O)cc1,inactive
4,CN(CC(=O)NC1CCCC1)S(=O)(=O)c1cnc[nH]1,inactive
5,O=C(NCC1CCC(C(=O)O)CC1)OCc1ccccc1 (stereo unspecified),inactive
6,Cc1nc2ccccn2c1C(=O)NN=C1CCN(C)CC1,20 µM (active)
7,Nc1ccccc1N,inactive
8,Cc1ccc(N(C(=O)Cc2cccs2)C(C(=O)NCC2CCCO2)c2ccncc2)cc1 (stereo unspecified),inactive
9,CS(=O)(=O)N(CC(=O)N/N=C/c1ccccn1)c1ccc(Oc2ccccc2)cc1,inactive
10,Cc1ccc(C)c(NC(=S)NCC(c2cccnc2)N2CCOCC2)c1 (stereo unspecified),inactive
11,COc1ccccc1-n1ccnc1SCC(=O)NC(C)(C)C,inactive
12,CC1=C(C)CC2C(=O)N(c3cccc4ccccc34)C(=O)C2C1 (stereo unspecified),12.6 µM (active)
13,COc1ccc(CC(=O)NCc2nnc(SCC(=O)Nc3nccs3)n2C)cc1,inactive
14,Cc1cccc(C(=O)N2CCc3c([nH]c4ccccc34)C2CC(C)C)n1 (stereo unspecified),inactive
15,CCOc1cc(/C=C2/N=C(c3ccc(C(C)(C)C)cc3)OC2=O)cc(Cl)c1OS(C)(=O)=O,22.4 µM (active)
16,COC(=O)c1cccc(-n2[nH]nnc2=S)c1,2.82 µM (active)
17,CSc1ccccc1NC(=O)CN(C)CC(=O)Nc1ccc(Cl)cc1[N+](=O)[O-],inactive
18,CCOc1ccc(C(=O)NC(=S)Nc2ccc(N3CCOCC3)c(Cl)c2)cc1[N+](=O)[O-],2.51 µM (active)
19,CCOC(=O)c1cnc2[nH]c3ccccc3n2c1=O,inactive
20,CCCCC/C=C\C/C=C\C/C=C\CCCCCCC(N)=O,inactive
21,O=C(Nc1cccnc1)c1ccc2c(c1)OCO2,inactive
22,Cc1nnsc1C(=O)Nc1cccc(Cl)c1C,inactive

row,Structure (SMILES),Potency
1,CC1(C)CC(=O)C(C=NCc2cccnc2)=C(O)C1,inactive
2,COC(=O)CN1C(=O)C(O)=C(C(C)=O)C1c1ccc([N+](=O)[O-])cc1 (stereo unspecified),inactive
3,O=C(Nc1cccc(Cl)c1)OCc1ccccn1,inactive
4,CC(=O)Oc1ccc(C)cc1N1C(=O)c2ccc(C(=O)O)cc2C1=O,inactive
5,O=C(NC1CCN(Cc2ccccc2)CC1)c1cc(Br)c(Br)[nH]1,inactive
6,CCN1CCN(C(c2cccnc2)c2cc(Cl)c3cccnc3c2O)CC1 (stereo unspecified),1.78 µM (active)
7,CCOC(=O)C1C/C(=C\C(C)=O)c2cccc(C(F)(F)F)c2O1 (stereo unspecified),inactive
8,CCOC(=O)c1c(C)oc2ccc(OCC(=O)N(CC)CC)cc12,11.2 µM (active)
9,CC(C)c1nc2sc3c(c2c(=O)n1N)CC(C)(C)OC3,inactive
10,CN(CCc1ccccn1)C(=O)CCC1CCCN(Cc2ccccc2OC(F)F)C1 (stereo unspecified),inactive
11,CO/N=C/c1cn(-c2ccc(Cl)cc2)nn1,inactive
12,COC(=O)c1c(C(=O)OC)c(-c2cccc(C)c2)n2c1CS(=O)C2 (stereo unspecified),inactive
13,Cc1ccc(C(=O)NN(CCC#N)C2=NS(=O)(=O)c3ccccc32)cc1,inactive
14,COC(=O)c1c(NC(=O)c2cccs2)sc2c1CCCC2,inactive
15,O=C(Nc1ccc(Cl)cn1)c1ccc2c(c1)OCCO2,inactive
16,CCc1nc(C)cn1S(=O)(=O)c1cc([N+](=O)[O-])ccc1Cl,7.94 µM (active)
17,COC(=O)Cc1ccc(Oc2ncc(C(F)(F)F)cc2Cl)cc1,inactive
18,Cn1c(/C(C#N)=C2/CCCCCN2)nc2ccccc21,17.8 µM (active)
19,COc1ccccc1C(=O)Nn1c(-c2cccs2)nc2ccccc2c1=O,inactive
20,Cc1cc(C)cc(OCC(=O)NCc2cc(C)nc3ccccc23)c1,inactive
21,CCCOc1ccc(C(=O)NCCc2ccccc2)cc1,inactive
22,CNC(=S)N/N=C/c1cn(Cc2ccc(C)cc2)c2ccccc12,inactive

row,Structure (SMILES),Potency
1,COC(=O)C(C)NC(=O)COc1ccc2ccccc2c1 (stereo unspecified),inactive
2,COC(=O)c1ccc(-c2noc(CN(Cc3ccccn3)CC3CCCO3)n2)cc1 (stereo unspecified),inactive
3,O=C(COc1ccc(Br)cc1F)NC1CCN(Cc2ccccc2)CC1,inactive
4,O=C(c1ccco1)N1CCN(C(=O)C2CC(c3ccc(Cl)c(Cl)c3)=NO2)CC1 (stereo unspecified),inactive
5,O=C(O)c1ccc(/C=N/NC(=S)NCc2ccccc2)cc1,inactive
6,Cc1ccc(S(=O)(=O)N2CCC(C(=O)NCC3CCCO3)CC2)cc1 (stereo unspecified),inactive
7,CN(C)C(=O)N1CCNCC1,inactive
8,Cc1ccc(S(=O)(=O)NC2(C(F)(F)F)NC(=O)N(CCc3ccccc3)C2=O)cc1 (stereo unspecified),inactive
9,O=C(c1ccc(Cl)c(Cl)c1)N1CCCC1,inactive
10,Cc1csc(NC(=O)CSc2ccc(-c3ccc(F)cc3)nn2)n1,inactive
11,O=C(CN1CCN(S(=O)(=O)/C=C/c2ccccc2)CC1)Nc1ccc(N2CCOCC2)cc1,inactive
12,O=C(NCc1csc(-c2cccs2)n1)C1CC1,inactive
13,COC(=O)[C@@H]1CC[C@H](C)[C@@H](c2ccc(C)cc2)N1C(=O)c1ccc(/C=N/O[C@H](C)c2cn([C@@H]3COC[C@H]3O)nn2)cc1,inactive
14,Cc1ccccc1OCc1nnc(SCC(=O)N2c3ccccc3Sc3ccc(Cl)cc32)o1,10 µM (active)
15,O=C1C=C(c2ccccc2)CCC1,inactive
16,CCOC(=O)C1CCCN(C(=O)c2cccc(S(=O)(=O)N3CCOCC3)c2)C1 (stereo unspecified),inactive
17,COc1ccc(C(=O)NC(Cc2ccc(OC(=O)c3ccc(OC)cc3)cc2)C(=O)O)cc1 (stereo unspecified),inactive
18,O=C(Nc1ccncc1)c1cc(-c2ccccn2)nc2ccc(Br)cc12,inactive
19,COc1ccc2[nH]cc(CCNc3nc(-c4cccc(NS(C)(=O)=O)c4)nc4ccccc34)c2c1,inactive
20,CN1CCN(c2ccc(NC(=O)c3ccc4c(c3)OCCO4)cc2Cl)CC1,inactive
21,Cn1c(=O)n(CCc2ccccc2)c(=O)c2c1nc1n2CCCN1c1ccccc1,8.91 µM (active)
22,CCCS(=O)(=O)N1CCC(CCOc2ccccc2)(C(=O)OCC)CC1,inactive

row,Structure (SMILES),Potency
1,C/C(=C\C(=O)c1ccccc1)Nc1cccc(O)c1,inactive
2,Cc1ccc(Cl)cc1NC(=O)COC(=O)CC(C)(C)C,8.91 µM (active)
3,O=C(c1ccc(F)cc1)n1cc(C(=S)N2CCOCC2)c2ccccc21,31.6 µM (active)
4,COc1ccc(-c2nc3cc([N+](=O)[O-])ccc3o2)cc1OC,inactive
5,Cc1ccc(-c2cn(S(=O)(=O)c3cccc([N+](=O)[O-])c3)nc2N)cc1,inactive
6,c1ccc(CCn2nnnc2CN2CCN(C3CCCC3)CC2)cc1,inactive
7,COC(=O)C1=C(C)NC2=C(C(=O)c3ccccc32)C1c1ccc(-c2ccc(C(=O)O)cc2)o1 (stereo unspecified),3.16 µM (active)
8,Cc1ccc(/C=N/NC(=O)COc2ccccc2-c2ccccc2)cc1,inactive
9,Cc1onc(-c2c(Cl)cccc2Cl)c1C(=O)NNC(=O)c1c(-c2c(Cl)cccc2Cl)noc1C,inactive
10,COc1ccc(CN(C)C(C)C(=O)NC2CCCc3ccccc32)cc1 (stereo unspecified),inactive
11,CN(C)S(=O)(=O)c1ccc(NC(=O)COC(=O)c2n[nH]c3ccccc23)cc1,inactive
12,Cc1ccc(C(=O)N/C(=C/c2cccs2)C(=O)NCC2CCCO2)cc1 (stereo unspecified),inactive
13,O=C(CSc1nc(-c2ccco2)cc(C(F)(F)F)n1)N1CCc2ccccc2C1,11.2 µM (active)
14,COc1ccc(N2C(=O)CC(N3CCC(C(N)=O)CC3)C2=O)cc1 (stereo unspecified),7.94 µM (active)
15,O=C1c2ccccc2S(=O)(=O)N1CC(O)Cn1c2ccccc2c2ccccc21 (stereo unspecified),14.1 µM (active)
16,COc1ccc(C(=O)Nc2cccnc2)cc1C(=O)Nc1cccnc1,inactive
17,Cc1ccc(NC(=S)NCCN2CCOCC2)cc1,inactive
18,O=C(N/N=C\c1cc(Br)c(Br)o1)C1COc2ccccc2O1 (stereo unspecified),17.8 µM (active)
19,COc1ccc(C(C)=O)cc1CSc1nc2nc(C)cc(C)n2n1,20 µM (active)
20,O=C(NC1CCCCC1)c1cc([N+](=O)[O-])ccc1N1CCOCC1,inactive
21,Cc1ccc(N(C(=O)c2sc(C)nc2C)C(C(=O)NC(C)(C)C)c2ccncc2)cc1 (stereo unspecified),inactive
22,O=C1CCCCC(=O)c2ccccc2N1,inactive

row,Structure (SMILES),Potency
1,CCOC(=O)N1CCC(NC(=O)C(NS(=O)(=O)c2ccc3c(c2)CCN3C(=O)CC)C(C)C)CC1 (stereo unspecified),inactive
2,CCC(c1nnnn1Cc1ccco1)N(CCc1ccccc1)Cc1cc2ccc(OC)cc2[nH]c1=O (stereo unspecified),10 µM (active)
3,CCN(CC)CCNc1nc(-c2ccc(OC(F)F)cc2)c(C)s1,inactive
4,COc1cccc(CN2CCNC(=O)C2CC(=O)N(C)CCc2ccccn2)c1 (stereo unspecified),inactive
5,COCCn1c(CN2CCC(Cc3ccccc3)CC2)nc2c1c(=O)n(C)c(=O)n2C,inactive
6,CCC1(CC)NC(=O)N(Cc2nc3ccccc3s2)C1=O,inactive
7,CCCCCCCCCCOC(=O)C[N+](C)(C)CC1CCCCC1O (stereo unspecified),inactive
8,CCC(=O)c1ccc(N2CCN(C(=O)c3cc([N+](=O)[O-])ccc3F)CC2)c(F)c1,inactive
9,O=C(CNCc1ccc(Cl)cc1)Nc1cccc(C(=O)O)c1,inactive
10,NNC(=O)COc1ccc(C2SCCS2)cc1,3.98 µM (active)
11,CCCCNC(=O)c1ccc(-n2c(=S)[nH]c3ccccc3c2=O)cc1,inactive
12,Cc1cc(C)nc(N2CCC(C(=O)Nc3ccc4c(c3)OCCO4)CC2)n1,inactive
13,Cc1ccc(S(=O)(=O)NC(C(=O)N2CCOCCOCCOCCOCC2)c2ccccc2)cc1 (stereo unspecified),inactive
14,CCc1ccc(NC(=O)CSc2nc3ccccc3c(=O)n2CCN2CCOCC2)cc1,inactive
15,C/C(=N\NC(=O)COc1c(C)cccc1C)c1cccs1,inactive
16,O=C(C1CCN(S(=O)(=O)c2ccc(Br)s2)CC1)N1CCN(C2CCCCC2)CC1,inactive
17,Cc1nc2cnc(Nc3ccccc3)nc2n(C[C@H]2CCCO2)c1=O,inactive
18,COc1ccc(N2CCN(Cc3nnc(-c4ccccc4)o3)CC2)cc1,inactive
